# Rtt109 Vps75: blocks Candida albicans Rtt109/Vps75 acetyltransferase activity | Q5AAJ8 | purified Rtt109/Vps75, ThioGlo CoA-SH fluorescence, 4 h | inhibition, % at 34.9 µM | hit rate 0.16% among 330,000 | AID 540336;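 active means inhibition of at least 50% in every replicate; inconclusive means best replicate reaches 50% inhibition but some replicates fall short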
# Target sequence (Q5AAJ8 whole entry, looked up): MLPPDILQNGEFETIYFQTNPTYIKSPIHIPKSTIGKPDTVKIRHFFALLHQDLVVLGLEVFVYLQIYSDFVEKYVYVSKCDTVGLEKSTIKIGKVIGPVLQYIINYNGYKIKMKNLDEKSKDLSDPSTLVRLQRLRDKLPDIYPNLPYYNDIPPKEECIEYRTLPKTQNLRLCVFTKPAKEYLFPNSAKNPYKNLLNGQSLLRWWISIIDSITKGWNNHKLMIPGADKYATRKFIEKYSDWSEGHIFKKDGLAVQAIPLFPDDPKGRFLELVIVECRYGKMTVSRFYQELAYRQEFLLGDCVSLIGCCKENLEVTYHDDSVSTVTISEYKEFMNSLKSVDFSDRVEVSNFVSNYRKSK
# PglD DTNB: PglD (C. jejuni) enzyme inhibition; purified PglD enzyme, DTNB colorimetric CoA detection; inhibition, % at 12.5 µM; hit rate 0.098% among 360,000; in the data active means inhibition above about 16%, passing the limit was not always enough; inconclusive means no clear call, values can overlap the other calls
# DENV2 CPE: protects cells from dengue virus 2 cytopathic effect; DENV2-infected cells, cytopathic effect rescue, plate reader; hit rate 1.7% among 350,000; CPE inhibition, % at 9.99 µM; AID 651640; in the data active means CPE inhibition above about 20%, passing the limit was not always enough; inconclusive means no clear call, values can overlap the other calls; tested in BHK-21 cells;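 further: 0% = median of neutral control wells and 100% = median of positive control wells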
# Glyco luc inh: blocks N-linked glycosylation in D54 reporter cells | D54 ERlucT glycosylation luciferase reporter, 24 h; percent of 100 nM tunicamycin response | reporter increase, % at 12.5 µM | hit rate 0.23% among 360,000 | AID 588692;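 active means mean luciferase reporter signal, scaled so untreated is 0 and the glycosylation-blocking control 100, at or above a set limit in every replicate; inconclusive means mean reaches the limit but not every replicate does; inactive means mean below the limit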;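 further: luciferase carries N-glycosylation sites so blocking glycosylation raises the light; 0% = median of neutral control wells and 100% = median of 100 nM tunicamycin wells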
# * hit, by the source's call; ? = inconclusive; . = not tested or not shown. This excerpt belongs to a sample that is enriched for hits.
SMILES,Rtt109 Vps75,PglD DTNB,DENV2 CPE,Glyco luc inh
C[C@H](NC(=O)C[C@@H]1CC[C@@H]2[C@H](COC[C@H](O)CN2C(=O)Nc2cc(Cl)cc(Cl)c2)O1)c1ccccc1,.,-2,4,.
CCN1C=CC(=C2C(=O)c3ccccc3C2=O)C=C1,80*,-5,.,-25
OC[C@H]1CC[C@@H]2O[C@H](CCc3ccc(-c4ccccc4)cc3)[C@@H](n3cc(C4CC4)nn3)C[C@@H]2O1,.,.,53*,.
O=c1[nH]c(CSc2nc(-c3ccccc3)cs2)nc2ccccc12,-1,.,.,0
C=CCN1c2ccccc2[C@]23C[C@@H](C(=O)OC)N(C(=O)c4cccs4)C2=NC(C(=O)OC)=C(C(=O)OC)[C@H]13,5,-1,-4,16
Cn1cnc(S(=O)(=O)N2CC[C@@H]3[C@@H](CO)Nc4ccc(-c5ccccc5F)cc4[C@@H]32)c1,.,0,-6,.
COc1ccc(S(=O)(=O)N(C)C[C@H]2Oc3ccc(NC(=O)C4CCCCC4)cc3CC(=O)N([C@H](C)CO)C[C@H]2C)cc1,.,8,22*,.
C[C@H](CO)N1C[C@H](C)[C@@H](CN(C)C(=O)c2ccc(F)cc2)Oc2ncc(-c3ccc(F)cc3)cc2C1=O,.,-1,48*,.
Cc1ccc(S(=O)(=O)N2CCN(S(=O)(=O)c3cccs3)CC2)cc1,-6,3,-4,1
COc1ccccc1-c1ccc([C@@H]2[C@@H](C#N)N(C(=O)NC3CCCC3)[C@@H]2CO)cc1,.,.,-9,.
F[B-](F)(F)COc1ccccc1,1,0,36*,1
CCC(=O)Nc1cccc(-c2cc3ccccc3oc2=O)c1,12,.,30*,-6
O=C(C[C@H]1CC[C@@H]2[C@H](COC[C@H](O)CN2C(=O)c2ccncc2)O1)NCc1ccc(-c2ccccc2)cc1,.,0,20*,.
Cc1cc(SC(C)C(=O)NCC(=O)Nc2ccc(F)c(F)c2F)nc2ccccc12 (stereo not drawn),-1,-1,2,0
C[C@@H]1CCCCO[C@H](CN(C)C(=O)c2ccncc2)[C@@H](C)CN([C@@H](C)CO)C(=O)c2cc(NC(=O)C3CCCCC3)ccc2O1,.,-1,-7,.
CO[C@@H]1CN(C)C(=O)c2cc(NS(=O)(=O)c3ccccc3C)ccc2OC[C@@H](C)N(S(=O)(=O)c2ccccc2)C[C@H]1C,.,-1,6,.
COc1ccc(C2=Nc3ccccc3N(C(=O)c3ccncc3)C2C(=O)NC(C)C)cc1 (stereo not drawn),.,.,59*,.
CCCN1C[C@@H](C)[C@@H](OC)CN(C)C(=O)c2ccc(NC(=O)Nc3c(C)noc3C)cc2OC[C@@H]1C,.,0,4,.
C[C@H](CO)N1C[C@H](C)[C@H](CN(C)C)Oc2c(NC(=O)Nc3cccc4ccccc34)cccc2C1=O,.,.,34*,.
CCCNC(=O)N1[C@H](CO)[C@H](c2ccccc2-c2ccccc2)[C@@H]1C#N,.,.,109*,.
Cc1c(C(=O)O)oc2c(F)cccc12,1,1,-3,3
O=C(C1=C[C@@H](c2ccc(C(F)(F)F)cc2)C[C@@H](OCc2ccc(CO)cc2)O1)N1CCCC1,.,.,-10,.
C[C@H]1CN([C@@H](C)CO)C(=O)c2cc(NC(=O)CCC(F)(F)F)ccc2O[C@@H]1CN(C)S(=O)(=O)c1ccc(F)cc1,.,-2,-3,.
COCC(=O)NC[C@@H]1[C@H](c2ccc(C3=CCCC3)cc2)[C@H](CO)N1C(=O)C1CC1,.,3,-5,.
C[C@@H]1CCCCO[C@@H](CN(C)CC2CC2)[C@@H](C)CN([C@H](C)CO)C(=O)c2cc(NC(=O)Nc3ccc(F)cc3)ccc2O1,.,2,78*,.
SMILES,Rtt109 Vps75,PglD DTNB,DENV2 CPE,Glyco luc inh
CN1CCN(S(=O)(=O)c2cccs2)CC1,-4,.,34*,0
CCCN(CCC)S(=O)(=O)c1ccc(C(=O)Nc2ccc(OCC(=O)N3CCOCC3)cc2)cc1,.,-1,.,40*
CCC(C)C(=O)OC1CCC=C2C=CC(C)C(CCC3CC(O)CC(=O)O3)C21 (stereo not drawn),-3,.,0,41*
COc1ccc(C#Cc2ccc([C@H]3[C@@H](CO)N4CCCCN(C(=O)Nc5ccc(F)cc5)C[C@H]34)cc2)cc1,.,9,31*,.
CCN1C(=O)[C@H]2[C@H]3CN=C(SCc4ccc(Cl)cc4)N3[C@@](Cc3ccccc3)(C(=O)OC)[C@H]2C1=O,3,-9,17,-3
C/C=C/c1ccc([C@H]2[C@@H](CO)N(CCC(F)(F)F)C23CN(C(=O)CC2CC2)C3)cc1,.,.,65*,.
COc1ccc(N2CCN(c3cc(C(=O)NC4CCCCC4)ncn3)CC2)cc1OC,.,2,22*,-1
C[C@@H]1CN([C@H](C)CO)C(=O)c2cc(NC(=O)NC3CCCCC3)ccc2O[C@H]1CN(C)Cc1ccccc1,.,-1,9,.
COCC(=O)Nc1ccc2c(c1)[C@@H]1C[C@H](CC(=O)NC3CCCCC3)O[C@H](CO)[C@@H]1O2,.,1,56*,.
CCn1c(SCC(=O)Nc2cc(OC)c(OC)c(OC)c2)nnc1-c1cccs1,63*,5,.,-1
C[C@@H]1CCCCO[C@@H](CN(C)CC2CC2)[C@H](C)CN([C@H](C)CO)C(=O)c2cc(NC(=O)CCCN(C)C)ccc2O1,.,.,43*,.
C[C@@H]1CN([C@@H](C)CO)C(=O)Cc2cc(NC(=O)Cc3ccccc3)ccc2O[C@@H]1CN(C)Cc1ccc(Cl)c(Cl)c1,.,1,66*,.
CN(C(=O)COC(=O)c1cncc(Br)c1)C1CCCCC1,12,2,8,0
CO[C@H]1CC[C@@H]2CCOc3c(C#N)cccc3C(=O)N(C)[C@H](C)C(=O)N(C)C[C@H]1O2,.,5,-1,.
NC(=O)CC(NC(=O)c1cccc(Br)c1)c1ccc(NC2CCN(Cc3ccccc3)CC2)c([N+](=O)[O-])c1 (stereo not drawn),7,-3,70*,-2
O=C1CN(Cc2ccccc2)C[C@H]2[C@H](c3ccc(-c4ccccc4F)cc3)[C@H](CO)N12,.,.,-5,.
O=C(Nc1ccc(S(=O)(=O)N2CCCCCC2)cc1)c1ccco1,1,-1,.,-5
COCC(=O)N1[C@@H](CO)[C@@H]2c3ccccc3N(C(=O)c3ccccc3F)C[C@@H]21,.,-1,-5,.
C[C@H](CO)N1C[C@H](C)[C@H](CN(C)S(=O)(=O)c2ccc(Cl)cc2)Oc2ccc(N(C)C)cc2CC1=O,.,-1,-11,.
Cc1ccc(C(=O)NCC(=O)NCC(c2ccco2)N2CCCCC2)cc1C (stereo not drawn),56*,-1,-5,-2
CCc1ccc(O)c(CNCCNCc2cc(CC)ccc2O)c1,0,2,73*,-10
COc1cc(-c2nc3cnccn3c2Nc2ccccc2)ccc1O,-14,.,10,16
Cc1ccc(S(=O)(=O)N(C)C[C@H]2OCCCC[C@@H](C)Oc3ccc(NC(=O)Nc4ccc(C(F)(F)F)cc4)cc3C(=O)N([C@@H](C)CO)C[C@H]2C)cc1,.,1,24*,.
O=C(C[C@H]1CC[C@@H](NC(=O)Nc2ccc3c(c2)OCO3)[C@@H](CO)O1)NCc1ccc2c(c1)OCO2,.,-3,20*,.
COc1cc2sc3ccc(C#Cc4ccccn4)cc3c(=O)c2cc1OC,-5,3,23*,-1
O=S1(=O)CCOC[C@H](Cc2ccccc2)N1Cc1cccc(F)c1,-2,1,32*,-1
